Experimental data as given in ChEMBL document CHEMBL4513216, “Probing the Open Global Health Chemical Diversity Library for Multistage-Active Starting Points for Next-Generation Antimalarials” (ACS Infect Dis, 2020).
Hit rate of the full screen: of about 69,000 compounds, about 8,600 (12%) showed an effect of 50% or more. Many of the other results were omitted from the sample, so strong results are more common in it than they were.

Each compound was assayed on Plasmodium berghei (assay: Screen against P. berghei liver stage (PbLuc), transformed with Luciferase, at 10uM). Conditions: tested at 10 uM.
Type: functional, HepG2

Compound | INHIBITION [%]
Cc1ccc(-c2cc(CNc3ncnc4c3CCNCC4)no2)cc1 | 93.1
COc1ccc(N(c2ccc(C)cc2)c2ccc(C(=O)O)s2)cc1 | 27.8
COCCN(CC(C)C)C(=O)c1cccc(Nc2cnccn2)c1 | 46.6
COCC(=O)NCc1cccc(OCCN(C)C2CCOCC2)c1 | 88.1
CN1CCCC[C@@H]2[C@H]1[C@@H](c1ccccc1)CCN2C(=O)c1cccnc1 | 47.2
CC(=O)NCC1CCN(c2cc(C)nc(-c3ccncc3)n2)CC1 | 33.3
CC(Cc1cccc(Cl)c1)NC(=O)Nc1cnn(CC(N)=O)c1 (centres undefined) | -11.4
O=C(c1cccc2c1OCCO2)N1CCCC1c1noc(C2CC2)n1 (centres undefined) | 2.3
O=C(c1cc[nH]n1)N1CCOCC2(C1)CN(c1ccccc1)C(=O)CO2 (centres undefined) | -14.2
c1cnc(CC2CCN(c3cnccn3)CC2)cn1 | 33.2
CNC(=O)C1CN(c2ncccn2)CCN1Cc1ccccc1 (centres undefined) | 19.3
CN(CC1(O)CCN(c2ccnc3ccncc23)CC1)C(=O)CCN | -5.78
Cc1c(CN2CCCC2(C)C(=O)NC2CCCC2)cnn1C (centres undefined) | 1.62
NC(=O)c1cccc(CCNCc2cnc(C3CCC3)s2)c1 | 82.5
CC1=N[C@@]2(CC[C@@H]3CN(S(=O)(=O)N(C)C)C[C@@H]32)C(=O)N1CC(C)C | 7.96
Cc1nc(CN2CCCC(N(C)CC3(O)CCCCC3)C2)no1 (centres undefined) | -3.2
Fc1cnc(N2CCO[C@H]3CN(CC4CCCC4)C[C@H]32)nc1 | -13.3
O=C(CCN1CCNCC1)N1CCC2(CC1)c1ccccc1CC2O (centres undefined) | 31.6
CN1C(=O)[C@@H]2CC[C@H]1CN(Cc1cccc(OCc3ccccn3)c1)C2 | 47.5
CCOc1cccc(C2CC(=O)NCc3nc(N)sc32)c1 (centres undefined) | 42.2
c1cncc(CN2CCC(c3ccnc4nccn34)C2)c1 (centres undefined) | 19.99
O=C(CCn1cnnc1)N1CCCC(c2ncc[nH]2)C1 (centres undefined) | -12.2

Compound | INHIBITION [%]
CC(=O)N1C[C@H](NC(=O)c2ccnc(N)c2)[C@@H](C(C)C)C1 | 19.1
Cc1cnn(CC2CN(CC(=O)Nc3ccncc3)CCO2)c1 (centres undefined) | 11.2
Cc1ccc(CN2CCO[C@@H]3[C@@H](OCc4cccnc4)CC[C@@H]32)o1 | 26.5
Cc1cc2nc(C(C)C)cc(NC(C)c3nncn3C3CCCC3)n2n1 (centres undefined) | 51.2
COc1cc(C(=O)N2CCC(Nc3cccnc3)CC2)ccc1C | -22.1
Cc1nn(C)c(N(C)C)c1CNC1CCCCNC1=O (centres undefined) | 5.42
CC(C)N1CCOCC2(CN(Cc3nccs3)CCO2)C1 (centres undefined) | 10.3
CCOC1COC2(CCN(CC3CCOCC3)CC2)C1 (centres undefined) | 31.2
CC(C)CCN(C(=O)CCn1cc(S(N)(=O)=O)cn1)C1CC1 | 11.4
Cc1ccc([C@]2(O)CC[C@H]3CN(Cc4ccc(Cl)cc4Cl)C[C@H]32)nc1 | 93.1
COCCNC(=O)CCN1C(=O)CC2(CCCC2)C1=O | 29
Cc1ccsc1CNCc1c(C(C)C)nn(C)c1N1CCOCC1 | 9.52
CC(C)C1CN(C(=O)c2ccc(C(N)=O)cc2)CCS1 (centres undefined) | 0.139
O=C([C@H]1C[C@H]2CN(c3ncc(F)cn3)C[C@@H]1O2)N1CCOCC1 | 17.7
CC(=O)NCC(=O)N1CCN(CCN(C)C)c2ncccc2C1 | 6.79
COc1ccc(OC)c(CN(Cc2ccco2)Cc2[nH]cnc2C)c1 | 26.1
C=Cc1ccc(C(=O)N2CCCC(Nc3ccc(OC)cc3)C2)cc1 (centres undefined) | 73.5
Cc1cc(CN2CCCn3nc(CCC(=O)O)cc3C2)ccc1F | 60.2
Cc1csc(N2CCN(CC(=O)N3CCCC3)CC2C)n1 (centres undefined) | 32.25
COCC1CCN(C(=O)c2cn(Cc3ccccc3F)nn2)CC1 | 14.2
O=C(COC[C@]12COC[C@H]1CN(C1CCC1)C2)N1CCCC1 | 60.2
COc1ccc2c(C)c(C(=O)NC3CCN(S(C)(=O)=O)CC3)oc2c1 | -112

Compound | INHIBITION [%]
Clc1ccc(CN2CCOC[C@H](Oc3cccnc3)C2)cc1 | -11.1
CCN(CC)S(=O)(=O)N1CCCC1c1nnc2n1CCCCC2 (centres undefined) | 20.9
CCC1CN(C(=O)c2csc3nc(-c4ccc(Cl)cc4)cn23)CCN1 (centres undefined) | 56.1
Cc1nnc2n1CCN(CC(=O)N1CCc3ccccc3C1)C2 | 50.7
CNC(=O)Cc1nc(CNc2ccc(SC)c(F)c2)cs1 | 80.7
O=C(c1ccc[nH]1)N1C[C@H](OCc2ccccn2)[C@H]2COC[C@H]21 | 64.8
O=C1NCCN(CC2CC2)C12CCN(Cc1ccco1)CC2 | 45.5
COCc1n[nH]c2c1CN(Cc1ccccn1)C2 | 47.5
CN(C)C(=O)N1CC(C(=O)NCC2CC2)C2(CCOCC2)C1 (centres undefined) | 36.7
CCOc1ccccc1CCn1cc2[nH]cccc-2c1=O | 41.5
O=S(=O)(c1cc(F)ccc1F)n1cc(Cl)cn1 | 48.8
COc1ccc(OC)c(C(O)CNC(=O)Nc2cc(C)nn2C)c1 (centres undefined) | 10.35
CSCCCNC(=O)c1coc(Cn2cnc3ccccc32)n1 | 25.1
CCn1cnnc1C1CCN(C(=O)c2ccc3c(c2)nnn3C)CC1 | 11.9
Cn1cccc1CCC(=O)N1CCC2(CC1)c1ccccc1CC2O (centres undefined) | 60.1
CO[C@@H]1CO[C@@]2(CCCN(C(=O)C3CC=CC3)C2)C1 | 53
Cc1cc(C)c2nc(CN(C)C(C)c3ccncn3)cc(O)c2c1 (centres undefined) | -33.3
Cc1ccc(Oc2ncccc2CNS(=O)(=O)N2CCOCC2)cn1 | 70.1
Cc1cn(Cc2ccc(F)cc2)nc1N | -46.4
Cc1ccc(C(=O)N2CCC3(CCCCC3)C2)c(=O)[nH]1 | 21.7
O=C(NC1CC2(CCN(CCO)CC2)c2ccccc21)c1ccno1 (centres undefined) | 49.7
Cc1nc(N2CCC(CC(=O)N3CCCC3)CC2)c2cnn(C)c2n1 | 31.2

Compound | INHIBITION [%]
CC1CCCCN1C(=O)Cn1cnc(C#N)n1 (centres undefined) | 69.3
CCCSc1ncc(Cl)c(C(=O)NC(CCSC)C(=O)O)n1 (centres undefined) | 26.3
Cc1cc(C(=O)N2CCCC2)ccc1NCC(=O)N1CCCCC1C (centres undefined) | 37.3
COCCCNC(=O)c1nnsc1-c1ccccc1 | -6.42
CC(C)c1cc(NC2CCN(C(=O)N3CCCC3)CC2)ncn1 | 74.7
COc1c(C2CCCN2CC(=O)Nc2cc(C)nn2C)c(C)nn1C (centres undefined) | 23.5
COCc1ccc(C(=O)N2CCN(CC(C)O)CC2)cc1 (centres undefined) | -7.81
Nc1ncc(-c2cccc(NC(=O)[C@@H]3CCCCN3)c2)cn1 | 14.5
Cc1cnc(C(=O)N2C[C@@H]3CC[C@H]2CN(S(=O)(=O)N(C)C)C3)cn1 | 42
CCN(C)C[C@@H]1CN(C(=O)NC2CCCCC2)C[C@@H]1CO | 24.5
CN1CCOC(CN(C(=O)COc2ccccc2)c2nccs2)C1 (centres undefined) | -2.53
Nc1nnc(CCNc2ncnc3c2CCN(C(=O)C2CC2)C3)s1 | -10.2
Cc1c(C2CC2)n[nH]c1NC(=O)C1CCCN(C(=O)NCC(C)C)C1 (centres undefined) | 35.7
O=C(Cn1ccc2ccc(Br)cc21)NC[C@@H]1CCCN2CCCC[C@H]12 | 37.1
Cc1cnc(N2CCCC(c3ccccc3)C2)nc1-c1ccnn1C (centres undefined) | 71
c1ccc(C2CN(CCc3ccncc3)CCO2)cc1 (centres undefined) | 6.12
CCN(CC)c1ccc(C(=O)N2CCCC2Cn2cc(C)cn2)cn1 (centres undefined) | -4.75
CCN1CCC2(CN(C(=O)N(C)C)CC23CCN(CC2CC2)CC3)C1=O (centres undefined) | -38.1
CC(=O)Nc1nc(C2CCN(C(=O)c3ccncc3)CC2)cs1 | -9.27
CCN(CC)S(=O)(=O)N1CC[C@H](c2ccccc2)[C@H]2NCCCC[C@H]21 | 47.2
O=C(c1ccnnc1)N1C[C@@H](OCc2cccnc2)[C@H]2OCCC[C@H]21 | 37.1
COCc1cn(CC2CCN(Cc3cc(C)[nH]n3)CC2)nn1 | 26.7

Compound | INHIBITION [%]
CC(C)C(C)N(Cc1cnc2ccccc2n1)Cc1ccco1 (centres undefined) | 47
CC(NC(=O)c1cccs1)C(=O)Nc1cccnc1N1CCCCC1 (centres undefined) | -36.3
O=C(CN1CCC(c2ccnn2CCO)CC1)NCC1CC1 | 33.3
Cc1n[nH]cc1CNc1ccc2c(c1)N(C(=O)OC(C)(C)C)CCC2 | 31.8
Cc1n[nH]c(C)c1CCC(=O)NCC1(O)CCN(c2ccccn2)C1 (centres undefined) | 3.48
CCc1cccc2cc(CN)c(=O)[nH]c12 | 10.365
Cn1cnnc1C1CCN(C(=O)CCCOc2ccccc2)CC1 | 28.8
Cc1cc(CN(C)C(C(=O)O)c2cccc(C(F)(F)F)c2)on1 (centres undefined) | -21.2
CN(CC(=O)N1CCOC(CCc2ccccc2)C1)Cc1ccccn1 (centres undefined) | 54.2
Cc1nnc(CN2CCCC(CCc3ccccc3C(F)(F)F)C2)o1 (centres undefined) | 27.2
CN(Cc1cccnc1N)Cc1cccc2ncccc12 | 83
CCn1cc(CN(C)S(=O)(=O)N2CCCC2c2ccco2)cn1 (centres undefined) | 32
COC(=O)CCCC(=O)N1CCCCC1c1ccc(F)cc1 (centres undefined) | 34.1
Clc1cccc(-n2cnnn2)c1N1CCCC1 | 11
CSc1ccc(NC(=O)Cn2cc(NC(C)=O)cn2)cc1 | 33.7
O=S(=O)(CC1CCOCC1)NCc1ncc(-c2ccccc2)o1 | 40.6
COc1ncc(CN2CCOC(C)(C(=O)N3CCOCC3)C2)cn1 (centres undefined) | 41.2
CCC(CN1CCCC1)n1cncc1-c1cnn(Cc2ccccc2)c1 (centres undefined) | 3.5
Cc1cc(C)c(CNC(=O)CC2CCCO2)c(=O)[nH]1 (centres undefined) | 14.55
COC(=O)COn1c(SC(C)C)nc2ccccc2c1=O | 28.3
CSc1ccc(CNC(=O)Cc2c(C)n[nH]c2C)cc1 | 21.8
